# Earlier results as cited in PubChem BioAssay AID977611.
# Hit rate of the full screen: of about 3,900 compounds, about 3,900 (100%) were called active. Cut-off not given; nearly all actives show Kd up to about 4200 µM. So high a share suggests a set chosen from earlier hits. This is one part of the list. Starred links: 1 amine or outer side, 2 acyl side, 3 side chain; linkers in the order of their positions; H or OH if unused. *1 amine or outer side, *2 acyl side, *3 side chain or, on linkers, in order; H or OH if unused. Where a SMILES comes first, the peptide text is derived from it. Non-standard residues stand in square brackets, D forms with d. Square brackets hold non-standard residues; d marks the D form. Residues, ends and D or L forms follow the SMILES beside them. Bridges are numbered along the chain shown (N, C = ends). Peptide text beside a SMILES is read from it. [ ]: non-standard residue; d: D form. The star is where a group is joined. X1 = O=C([C@@H]1CC[C@H](O)N1[*:1])[*:2]; Orn(CH(NH2)2) = NC(N)NCCC[C@H](N)C(=O)O; Lys(Me2) = CN(C)CCCC[C@H](N)C(=O)O; Lys(Me) = CNCCCC[C@H](N)C(=O)O; S5 = C=CCCC[C@](C)(N)C(=O)O; ΔPro = O=C(O)[C@@H]1C=CCN1; Butyryl = CCCC(=O)*
# Assay: PubChem AID 977611
# Conditions: PDB protein-ligand complexes, literature Kd
molecule,measurement,setting,value
O=c1cc(-c2ccc(O)cc2)oc2ccccc12,Kd,"protein: Tankyrase-2, PDB entry 4kzq",0.788 µM (active)
CC(C)C[C@H](NC(=O)[C@@H]1CCCN1C(=O)[C@H](CO)NC(=O)[C@H](Cc1ccc(O)cc1)NC(=O)[C@@H](NC(=O)[C@H](Cc1c[nH]c2ccccc12)NC(=O)[C@H](CO)NC(=O)[C@H](CCCNC(N)N)NC(=O)[C@H](CCC(=O)O)NC(=O)[C@H](CC(=O)O)NC(=O)[C@@H](NC(=O)[C@@H]1C=CCN1C(=O)[C@H](Cc1ccccc1)NC(=O)[C@@H](N)Cc1ccc(O)cc1)[C@@H](C)O)C(C)C)C(=O)N[C@@H](Cc1c[nH]cn1)C(=O)O (H-YF[ΔPro]TDE[Orn(CH(NH2)2)]SWVYSPLH-OH),Kd,"protein: clathrin adaptor AP-2 complex subunit beta-1, PDB entry 3h1z",22 µM (active)
CC(C)C[C@H](NC(=O)[C@H](Cc1ccc(O)cc1)NC(=O)[C@H](CO)NC(=O)CNC(=O)[C@H](Cc1ccc(O)cc1)NC(=O)[C@@H]1CCCN1C(=O)[C@H](Cc1ccc(O)cc1)NC(=O)[C@H](Cc1c[nH]c2ccccc12)NC(=O)[C@@H](NC(=O)[C@@H](N)CCCNC(N)N)C(C)C)C(=O)N[C@H](C(=O)N[C@@H](C)C(=O)N[C@@H](CO)C(=O)NCC(=O)N[C@@H](CO)C(=O)O)[C@@H](C)O (H-[Orn(CH(NH2)2)]VWYPYGSYLTASGS-OH),Kd,"protein: Concanavalin A(ConA), PDB entry 1jyc",46 µM (active)
CC[C@H](C)[C@H](N)C(=O)N[C@H](C(=O)NCC(=O)NCC(=O)N[C@@H](Cc1ccc(O)cc1)C(=O)N1CCC[C@H]1C(=O)N[C@@H](Cc1c[nH]c2ccccc12)C(=O)N[C@@H](Cc1c[nH]c2ccccc12)C(=O)N[C@@H](CCSC)C(=O)O)C(C)C (H-IVGGYPWWM-OH),Kd,"protein: Hepatocyte growth factor HGF-Beta V495, PDB entry 4o3t",43 µM (active)
CC[C@H](C)[C@H](NC(=O)[C@@H]1CCCN1C(=O)CNC(=O)[C@H](CC(N)=O)NC(=O)[C@@H]1CCCN1C(=O)[C@H](CO)NC(=O)[C@H](Cc1ccccc1)NC(=O)[C@H](CC(C)C)NC(=O)[C@H](Cc1ccc(O)cc1)NC(=O)[C@@H](N)CC(N)=O)C(=O)N[C@@H](C)C(=O)N[C@@H](CCCNC(N)N)C(=O)N[C@@H](C)C(=O)N[C@@H](Cc1c[nH]c2ccccc12)C(=O)O (H-NYLFSPNGPIA[Orn(CH(NH2)2)]AW-OH),Kd,"protein: Ephrin type-B receptor 4, PDB entry 2bba",0.07 µM (active)
CC[C@H](C)[C@H](NC(=O)[C@@H]1CCCN1C(=O)CNC(=O)[C@H](C)N)C(=O)N[C@@H](CO)C(=O)N[C@@H](CC(C)C)C(=O)N[C@@H](CC(N)=O)C(=O)N[C@@H](Cc1c[nH]c2ccccc12)C(=O)N[C@@H](Cc1ccccc1)C(=O)N[C@@H](CCC(=O)O)C(=O)N[C@@H](CCC(=O)O)C(=O)N[C@@H](CC(C)C)C(=O)N[C@@H](CO)C(=O)N[C@@H](C)C=O (H-AGPISLNWFEELSA-aldehyde),Kd,"protein: Partner and localizer of BRCA2, PDB entry 3eu7",0.66 µM (active)
CC[C@H](C)[C@@H]1NC(=O)[C@@](C)(NC(=O)[C@H](CCC(N)=O)NC(=O)[C@@H]2CCCN2C(=O)[C@H](Cc2c[nH]c3ccccc23)NC(=O)[C@@H](N)CCCNC(N)N)CCC/C=C\C/C=C/[C@@](C)(C(=O)N[C@@H](Cc2c[nH]cn2)C(=O)N[C@H](C(=O)N[C@@H](CCCNC(N)N)C(=O)N[C@@H](CCCNC(N)N)C(=O)N[C@H](C(=O)N[C@@H](Cc2c[nH]c3ccccc23)C(=O)O)C(C)C)C(C)C)NC(=O)[C@H](CC(=O)O)NC(=O)[C@H](CC(C)C)NC1=O (H-[Orn(CH(NH2)2)]WPQ[S5]ILD[X1]HV[Orn(CH(NH2)2)][Orn(CH(NH2)2)]VW-OH; staple (Z) 5-9),Kd,"protein: Catenin beta-1, PDB entry 4djs",0.013 µM (active)
H-TKQTARK(Ac)S-NH2,Kd,"protein: Protein AF-9 AF9 YEATS, PDB entry 4tmp",3.7 µM (active)
C[C@H](N)C(=O)N[C@@H](CCCN=C(N)N)C(=O)N[C@H](C(=O)N[C@@H](CCCCN)C(=O)N[C@@H](CCC(N)=O)C(=O)N[C@H](C(=O)N[C@@H](C)C(=O)N[C@@H](CCCN=C(N)N)C(=O)N[C@@H](CCCCN)C(=O)N[C@@H](CO)C(=O)N[C@H](C(=O)NCC(=O)O)[C@@H](C)O)[C@@H](C)O)[C@@H](C)O,Kd,"protein: histone acetyltransferase Hat1p/Hat2p/H4 peptide complex, PDB entry 4psx",0.34 µM (active)
H-GCARSEG-OH,Kd,"protein: WD repeat-containing protein 5, WDR5, PDB entry 4es0",0.103 µM (active)
CCCC(=O)NCCCC[C@H](NC(=O)[C@]1([C@@H](C)O)N[C@@](O)([C@@H](N)CCCN=C(N)N)O1)C(=O)N[C@@H](CCC(N)=O)C(=O)N[C@H](C(=O)N[C@@H](C)C(=O)N[C@@H](CCCN=C(N)N)C(=O)O)[C@@H](C)O (H-[X1]K(Butyryl)QTAR-OH),Kd,"protein: NAD-DEPENDENT PROTEIN DEACETYLASE SIRTUIN-3, MITOCHONDRIAL Sirt3, PDB entry 4v1c",25.1 µM (active)
C[C@H](N)C(=O)N[C@@H](CCCN=C(N)N)C(=O)N[C@H](C(=O)N[C@@H](CCCCN)C(=O)N[C@@H](CCC(N)=O)C(=O)N[C@H](C(=O)N[C@@H](C)C(=O)N[C@@H](CCCN=C(N)N)C(=O)N[C@@H](CCCCN)C(=O)N[C@@H](CO)C(=O)O)[C@@H](C)O)[C@@H](C)O,Kd,"protein: DNA (cytosine-5)-methyltransferase 3A DNMT3A-DNMT3L, PDB entry 4u7t",2.14 µM (active)
C[C@H](N)C(=O)N[C@@H](C)C(=O)N[C@@H](C)C(=O)N[C@@H](C)C(=O)N[C@@H](C)C(=O)N[C@@H](C)C(=O)N[C@@H](C)C(=O)N[C@@H](C)C(=O)N[C@@H](C)C(=O)N[C@@H](C)C(=O)O,Kd,"protein: Transportin 1 (Trn1), PDB entry 2z5o",1 µM (active)
H-ARTAA-OH,Kd,"protein: WD repeat-containing protein 5 WDR5, PDB entry 4o45",70 µM (active)
C[C@H](NC(=O)[C@@H](NC(=O)[C@H](CCC(N)=O)NC(=O)[C@H](CCCCN)NC(=O)[C@@H](N)[C@@H](C)O)[C@@H](C)O)C(=O)N[C@@H](CCCNC(N)N)C(=O)N[C@@H](CCCCN(C)C)C(=O)N[C@@H](CO)C(=O)O (H-TKQTA[Orn(CH(NH2)2)][Lys(Me2)]S-OH),Kd,"protein: SAWADEE HOMEODOMAIN HOMOLOG 1, PDB entry 4iut",1.9 µM (active)
CNCCCC[C@H](NC(=O)[C@H](CCCNC(N)N)NC(=O)[C@H](C)NC(=O)[C@@H](NC(=O)[C@H](CCC(N)=O)NC(=O)[C@H](CCCCN)NC(=O)[C@@H](N)[C@@H](C)O)[C@@H](C)O)C(=O)N[C@@H](CO)C(=O)O (H-TKQTA[Orn(CH(NH2)2)][Lys(Me)]S-OH),Kd,"protein: SAWADEE HOMEODOMAIN HOMOLOG 1, PDB entry 4iuu",2.22 µM (active)
CNCCCC[C@H](NC(=O)[C@H](CCCNC(N)N)NC(=O)[C@H](C)NC(=O)[C@@H](NC(=O)[C@H](CCC(N)=O)NC(=O)[C@H](CCCCNC)NC(=O)[C@@H](N)[C@@H](C)O)[C@@H](C)O)C(=O)N[C@@H](CO)C(=O)N[C@H](C(=O)O)[C@@H](C)O (H-T[Lys(Me)]QTA[Orn(CH(NH2)2)][Lys(Me)]ST-OH),Kd,"protein: SAWADEE HOMEODOMAIN HOMOLOG 1, PDB entry 4iuv",1.9 µM (active)
CC(C)C[C@H](NC(=O)[C@H](CCCNC(N)N)NC(=O)[C@@H](NC(=O)[C@H](CC(=O)O)NC(=O)[C@@H](N)CCC(N)=O)[C@@H](C)O)C(=O)O (HELM PEPTIDE1{Q.D.T.[NC(N)NCCC[C@H](N[*:1])C(=O)[*:2]].L}$$$$V2.0),Kd,"protein: Na(+)/H(+) exchange regulatory cofactor NHE-RF1, PDB entry 2m0u",0.365 µM (active)
same,Kd,"protein: Na(+)/H(+) exchange regulatory cofactor NHE-RF1, PDB entry 2m0v",1.08 µM (active)
CC(C)[C@H](NC(=O)[C@H](CCC(N)=O)NC(=O)[C@@H](NC(=O)[C@H](CCC(=O)O)NC(=O)[C@H](CCCNC(N)N)NC(=O)[C@H](CCCNC(N)N)NC(=O)[C@@H](NC(=O)[C@H](CCCNC(N)N)NC(=O)[C@H](CO)NC(=O)[C@H](CO)NC(=O)[C@@H](N)CCCNC(N)N)[C@@H](C)O)[C@@H](C)O)C(=O)O (H-[Orn(CH(NH2)2)]SS[Orn(CH(NH2)2)]T[Orn(CH(NH2)2)][Orn(CH(NH2)2)]ETQV-OH),Kd,"protein: second PDZ domain of MAGI-1 (Membrane-associated guanylate kinase), PDB entry 2kpl",0.23 µM (active)
CC(C)C[C@H](NC(=O)[C@H](C)NC(=O)[C@H](CC(=O)O)NC(=O)[C@H](CC(C)C)NC(=O)[C@@H](N)CC(=O)O)C(=O)N[C@@H](CC(C)C)C(=O)N[C@@H](C)C(=O)N[C@@H](CC(=O)O)C(=O)N[C@@H](CC(C)C)C(=O)N[C@@H](CCC(=O)O)C(=O)O (H-DLDALLADLE-OH),Kd,"protein: Alpha-parvin, PDB entry 2k2r",1300 µM (active)
CSCC[C@H](NC(=O)[C@H](CC(C)C)NC(=O)[C@H](C)NC(=O)[C@H](CC(=O)O)NC(=O)[C@H](CC(C)C)NC(=O)[C@H](C)NC(=O)[C@H](C)NC(=O)[C@@H](NC(=O)[C@H](C)NC(=O)[C@H](C)N)[C@@H](C)O)C(=O)N[C@@H](C)C(=O)N[C@@H](CO)C(=O)N[C@@H](CC(C)C)C(=O)O (H-AATAALDALMASL-OH),Kd,"protein: Protein-tyrosine kinase 2-beta, Pyk2 FAT domain, PDB entry 3u3f",8 µM (active)
CC(C)[C@H](NC(=O)[C@H](CCC(N)=O)NC(=O)[C@@H](NC(=O)[C@H](CCC(=O)O)NC(=O)[C@H](CC(N)=O)NC(=O)[C@H](CCCNC(N)N)NC(=O)[C@H](CCC(N)=O)NC(=O)[C@H](CCCNC(N)N)NC(=O)[C@@H](NC(=O)[C@H](CCCNC(N)N)NC(=O)[C@@H]1CC[C@H](O)N1)[C@@H](C)O)[C@@H](C)O)C(=O)O (H-[X1][Orn(CH(NH2)2)]T[Orn(CH(NH2)2)]Q[Orn(CH(NH2)2)]NETQV-OH),Kd,"protein: Disks large homolog 1, PDB entry 2m3m",9.63 µM (active)
CSCC[C@H](NC(=O)[C@H](CC(C)C)NC(=O)[C@H](CCC(=O)O)NC(=O)[C@H](CC(=O)O)NC(=O)[C@H](CC(C)C)NC(=O)[C@H](CCC(=O)O)NC(=O)[C@H](CCCNC(N)N)NC(=O)[C@@H](N)[C@@H](C)O)C(=O)N[C@@H](C)C(=O)N[C@@H](CO)C(=O)N[C@@H](CC(C)C)C(=O)N[C@@H](CO)C(=O)O (H-T[Orn(CH(NH2)2)]ELDELMASLS-OH),Kd,"protein: Focal Adhesion Targeting Domain(FAT), PDB entry 1ow6",4 µM (active)
same,Kd,"protein: Focal Adhesion Targeting Domain(FAT), PDB entry 1ow7",4 µM (active)
CC(C)C[C@H](NC(=O)[C@H](CCC(=O)O)NC(=O)[C@H](CC(C)C)NC(=O)[C@H](CC(C)C)NC(=O)[C@H](CC(C)C)NC(=O)[C@H](CCCNC(N)N)NC(=O)[C@H](CC(=O)O)NC(=O)[C@H](CC(C)C)NC(=O)[C@H](CCC(=O)O)NC(=O)[C@H](CO)NC(=O)[C@@H](N)CC(C)C)C(=O)N[C@@H](CC(N)=O)C(=O)O (H-LSELD[Orn(CH(NH2)2)]LLLELN-OH),Kd,"protein: Focal Adhesion Targeting Domain(FAT), PDB entry 1ow8",4 µM (active)
CC(C)C[C@H](NC(=O)[C@H](C)NC(=O)[C@H](C)NC(=O)[C@H](CC(C)C)NC(=O)[C@H](CCCNC(N)N)NC(=O)[C@H](CCCNC(N)N)NC(=O)[C@H](CO)NC(=O)[C@H](CC(C)C)NC(=O)[C@H](CCC(N)=O)NC(=O)[C@H](CC(=O)O)NC(=O)[C@@H](N)CCC(=O)O)C(=O)N[C@@H](CCCNC(N)N)C(=O)N[C@@H](CC(N)=O)C(=O)O (H-EDQLS[Orn(CH(NH2)2)][Orn(CH(NH2)2)]LAAL[Orn(CH(NH2)2)]N-OH),Kd,"protein: Vacuolar protein sorting-associating protein 4A, PDB entry 2jq9",33.4 µM (active)
